HT1080NT lethal: kills 2HG-producing HT-1080-NT fibrosarcoma cells | HT-1080-NT fibrosarcoma viability, CellTiter-Glo ATP luminescence, 48 h | Potency, µM (series often up to 46.1 µM), most hits filed as cytotoxic | 360,000 compounds, 1.6% hits;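 also: NT is the 2HG producing partner of a matched IDH1 knockdown line; nearly all actives have a fitted effect of over 55% in size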
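750 cells/well, RPMI + 5% FBS; 2 h settle, compound pin-transfer, 48 h at 37 degrees C. CellTiter-Glo 10 min RT, luminescence. Normalized to DMSO and media-only wells.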
HT1080 IDH1KD tx: kills HT-1080 cells with IDH1 knockdown. Potency, µM (series often up to 46.1 µM), usual class: cytotoxic. HT-1080 IDH1 knockdown viability, ATP luminescence, 48 h. AID 686971. 360,000 compounds, 2% hits
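Using the IDH1-knockdown HT-1080 line run in the same batch and compound series as the NT line, viability after 48 h at 37 °C was determined by CellTiter-Glo luminescence and expressed as % activity.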
KB-V1 cytotox: kills drug-selected multidrug resistant KB-V1 cells; KB-V1 MDR cells viability, CellTiter-Glo, 72 h; Potency, µM (titrated, usually from 46.1 µM), usual class: cytotoxic; AID 1347076; 400,000 compounds, 3.4% hits; also: nearly all actives have a fitted effect of over 60% in size
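Potencies derive from concentration-effect curves fitted to normalized luminescence (CellTiter-Glo) of KB-V1 cells treated for 72 h at 37 degrees C in phenol-red-free DMEM containing 10% FBS.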
SW480 rereplic: DNA re-replication induction in SW480 cells | SW480 DNA re-replication, Hoechst DNA content imaging, 48 h | Potency, µM (series often up to 46.1 µM), most hits filed as activators | 340,000 compounds, 1.8% hits; also: nearly all actives have a fitted effect of over 55% in size
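Readout is total intensity of Hoechst-stained nuclei, excited at 405 nm and collected at 500-530 nm. Compound treatment lasted 48 hr at 37 C in 5% CO2 before staining.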
KB-3-1 tox: kills parental KB-3-1 adenocarcinoma cells. 400,000 compounds, 1.4% hits. KB-3-1 viability, CellTiter-Glo ATP luminescence, 72 h. Potency, µM (top dose mostly 46.1 µM), actives largely listed as cytotoxic; also: nearly all actives have a fitted effect of over 60% in size
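Multi-concentration cytotoxicity screen in KB-3-1 cells grown in DMEM lacking phenol red with 10% FBS. After 72 h at 37 °C with compound, ATP-dependent luminescence was recorded.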
MCF10A rerep: inducers of DNA re-replication in MCF 10A breast cells; Potency, µM (doses to about 46.1 µM), most hits filed as activators; MCF 10A DNA re-replication, Hoechst nuclear intensity, 48 h; AID 624296; 350,000 compounds, 2.9% hits; also: nearly all actives have a fitted effect of over 50% in size
A number is an active result; n = inactive; u = inconclusive; x = no result given; ! = a repeat was not active; [ ] = remark or other dose. Sampled rows, rich in hits. Any-hit rate of the full collection: about 8%. Calls follow the shape of the dose curve; as a rule, active = well fitted curve in the direction sought with a large enough effect; inconclusive = small, poorly fitted or top-dose-only effect, or another doubt; inactive = no such curve, though single readings can be large; an effect the other way counts as inactive or inconclusive.

SMILES	HT1080NT lethal	HT1080 IDH1KD tx	KB-V1 cytotox	SW480 rereplic	KB-3-1 tox	MCF10A rerep
CC12CCC(=O)N1C(C(=O)N1CCN(c3ccc([N+](=O)[O-])cc3)CC1)CS2 (centres undefined)	n	u	18µM	n	n	n
Cc1ccc(Cc2c(-c3ccco3)nc3c4ccccc4ccn23)cc1	23.1µM	20.6µM	u	x	n	x
CCN(CC(=O)NCc1ccc(F)cc1)C(=O)COc1ccc(C)c(C)c1	n	n	18µM	n	n	n
CCC(=O)NCc1nc2ccccc2n1Cc1ccccc1F	n	n	23µM	n	n	n
Cc1ccc(C)c2c(C)ccnc12	x	x	n	x	n	x
N=c1n(CCN2CCCCC2)c2ccccc2n1CC(O)COc1ccccc1 (centres undefined)	15µM	u	n	u	u	n
CCCc1cc(C(=O)N2CCN(S(=O)(=O)c3ccc(OC)c(OC)c3)CC2)cs1	n	n	5.17µM	n	n	u
C=C[C@@H]1c2ccccc2N(S(=O)(=O)c2ccc(C)cc2)[C@H](c2ccc(OC(C)=O)cc2)C1(C#N)C#N	u	u	u	u	18µM!	u
Cc1ccc(-c2onc3ccc(Cl)cc23)cc1	n	n	n	u	n	n
COc1cc(CNCCO)cc(Br)c1OCc1ccccc1Cl	n	n	u	u	u	u
N#CC1(c2ccc(NC(=O)c3ccccc3F)cc2)CCCC1	n	n	23.1µM	n	u	n
COc1ccc(NC(=O)CN2CCN(Cc3ccccc3Cl)S2(=O)=O)cc1Cl	x	x	u	x	n	x
CCOC(=O)c1c(CN2CCCCC2)oc2ccc(OC)cc12	n	n	9.2µM!	n	n	n
O=C(Nc1cccc(N2C(=O)C3C4C=CC(C4)C3C2=O)c1)c1cccs1 (centres undefined)	n	n	n	n	n	0.82µM
CCOC(=O)c1c(NC(=O)/C=C/C(=O)O)sc(C)c1-c1ccc(C(C)(C)C)cc1	8.2µM	5.8µM	u	18µM	n	u
COc1ccc(NC(=O)COc2cccc(-n3cnnn3)c2)cc1Cl	u	n	n	6.5µM	n	n
COc1cc(C2C(C#N)=C(C)NC3=C2C(=O)c2ccccc23)cc(OC)c1OC (centres undefined)	0.89µM	0.79µM	u	n	2.1µM	n
O=C(CN1C(=O)c2cccc3cccc1c23)Nc1ccccc1C(=O)NCc1ccco1	n	n	u	n	n	21µM
COc1cccc(/C=N/NC(=O)CSc2nnc(C)n2-c2ccccc2)c1O	u	13µM	n	u	u	u
CCOc1ccc(NC(=O)CSc2nnc3scc(-c4ccccc4)n23)cc1	x	x	n	x	n	x
CC(C)C/C=C1\CCc2c([nH]c3ccccc23)C1=O	n	n	n	n	n	n
COC(=O)c1ccc(C(=O)OC)c(NC(=S)N2CCN(C)CC2)c1	n	n	n	n[1.84 µM]	n	n
Cc1ccc(C(=O)NC(C#N)=C(Cl)Cl)cc1	6.51µM	20.6µM	n	u	u	9.2µM
O=C(Nc1ccc(Cl)cc1)Nc1nnc(CSc2ccc(Cl)cc2)s1	n	n	u	u	u	u
COc1ccc(C(CNC(=O)c2ccc(OCc3c(C)noc3C)cc2)N2CCCC2)cc1 (centres undefined)	n	n	1.5µM	n	u	n
SMILES	HT1080NT lethal	HT1080 IDH1KD tx	KB-V1 cytotox	SW480 rereplic	KB-3-1 tox	MCF10A rerep
CCc1ccc(-n2nc3cc(C)c(NC(=O)c4cccc5ccccc45)cc3n2)cc1	x	x	u	x	n	x
CCN(CC)CC(=O)Nc1ccc(/C(C)=N/NC2=NCCN2)cc1	n	n	n	18µM	n	23µM
CCOC(=O)C1=C(Cc2ccc(OC)cc2)C(=O)c2ccccc2C1=O	10µM	7.94µM	n	6.51µM	n	n
CC(=O)c1cccc(S(=O)(=O)N2CCC(C(=O)O)CC2)c1	n	n	n	n	n	n
Cc1c(NC(=O)c2ccc(-c3ccc(F)cc3)o2)cccc1-c1nc2ncccc2o1	x	x	n	x	n	x
CCOC(=O)C1=C[C@@H](C(C)(C)C)N(S(=O)(=O)c2ccc(C)cc2)[C@H]1c1ccc(C)cc1	u	13µM	n	x	n	x
COc1ccc(C(=O)C2CCN(S(=O)(=O)c3ccc4c(c3)OCCO4)CC2)cc1	n	u	23.1µM	n	u	n
CCOc1ccc(CCNC(=O)C(O)c2ccccc2)cc1 (centres undefined)	n	n	n	n	n	n

Screens deposited in PubChem BioAssay by National Center for Advancing Translational Sciences (NCATS).
